Measured values reported in the supplement of paper PMC8975748.
Structures can show the parent of a compound that is named as a salt.

System: Saccharomyces cerevisiae BY4741 SeMeCo community
Experiment: z-score of subpopulation abundance vs DMSO median, subpopulation auxotrophic for HLM; higher = larger share of this subpopulation than in DMSO controls
Conditions: 10 µM; 24 h; SM minimal medium; subpopulation (auxotrophy): HLM
Procedure: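 Fluorescent four-plasmid SeMeCo (self-establishing metabolically cooperating S. cerevisiae BY4741 community; plasmids pH-mRuby2, pL-mWasabi, pU-eCFP, pM-TagRFP657) was grown 24 h in minimal SM medium with each Selleck FDA-approved drug at 10 µM in 384-well plates. Cells were fixed and imaged by high-content confocal microscopy. For each auxotrophic subpopulation (and the prototroph), a z-score gives the deviation from the DMSO vehicle-control population median.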

Structure (SMILES)	z-score of subpopulation abundance
CN[C@@H]1[C@@H](O)[C@@H](O[C@@H]2[C@@H](O)[C@H](O[C@H]3O[C@H]([C@@H](C)O)[C@@H](O)[C@H](O)[C@H]3N)[C@@H](N)C[C@H]2N)OC[C@]1(C)O [Geneticin (G418 Sulfate)]	-0.13
CN(C)C(=O)Oc1cccc([N+](C)(C)C)c1 [Neostigmine Bromide]	-0.52
C[C@@H]1CC[C@H]2[C@@H](C)C(=O)O[C@@H]3O[C@@]4(C)CC[C@@H]1[C@]32OO4 [Artemisinin]	-0.69
Cc1cc(O)ccc1Cl [Chlorocresol]	-0.58
COc1cc2c(cc1OC)C1CC(=O)C(CC(C)C)CN1CC2 (stereo not given) [Tetrabenazine (Xenazine)]	3.78
CCN(C)C(=O)Oc1cccc([C@H](C)N(C)C)c1 [Rivastigmine Tartrate]	0.01
O=C(O[C@H]1C[N+]2(CCCOc3ccccc3)CCC1CC2)C(O)(c1cccs1)c1cccs1 [Aclidinium Bromide]	-0.51
CCCN1C[C@H](CSC)C[C@@H]2c3cccc4[nH]cc(c34)C[C@H]21 [Pergolide Mesylate]	-0.43
COc1ccc2[nH]cc(CCN)c2c1 [5-Methoxytryptamine]	0.21
O=c1[nH]c2ccccc2n1CCCN1CCC(n2c(=O)[nH]c3cc(Cl)ccc32)CC1 [Domperidone]	1.97
CN1[C@@H]2C[C@@H](OC(=O)[C@H](CO)c3ccccc3)C[C@H]1[C@@H]1O[C@@H]12 [Scopolamine HBr trihydrate]	-0.8
CN1C(=O)COc2c(C(=O)NC3CN4CCC3CC4)cc(Cl)cc21 (stereo not given) [Azasetron HCl]	1.29
Oc1cc(Cl)ccc1Oc1ccc(Cl)cc1Cl [Triclosan]	1.15
CN1[C@@H]2CC[C@H]1C[C@@H](OC(=O)C(CO)c1ccccc1)C2 (stereo not given in full) [Atropine sulfate monohydrate]	-0.94
O=C(O[C@H]1C[C@H]2CC[C@@H](C1)[N+]21CCCC1)C(O)(c1ccccc1)c1ccccc1 [Trospium chloride]	0.01
CC(C)=CCOc1c2occc2cc2ccc(=O)oc12 [Imperatorin]	1.2
NCC(O)c1ccc(O)cc1 (racemic) [(+,-)-Octopamine HCl]	-0.75
C[C@@H]1O[C@@H](O[C@H]2C[C@@H](O)[C@]3(CO)[C@H]4[C@H](O)C[C@]5(C)[C@@H](C6=CC(=O)OC6)CC[C@]5(O)[C@@H]4CC[C@]3(O)C2)[C@H](O)[C@H](O)[C@H]1O [Ouabain]	-0.79
CN1[C@@H]2C[C@@H](OC(=O)[C@H](CO)c3ccccc3)C[C@H]1[C@@H]1O[C@@H]12 [Scopolamine HBr]	-0.52
Cc1cc(C(C#N)c2ccc(Cl)cc2)c(Cl)cc1NC(=O)c1cc(I)cc(I)c1O (stereo not given) [Closantel]	-0.4

Structure (SMILES)	z-score of subpopulation abundance
CN[C@@H]1[C@@H](O)[C@@H](O[C@@H]2[C@@H](O)[C@H](O[C@H]3O[C@H](CN)CC[C@H]3N)[C@@H](N)C[C@H]2N)OC[C@]1(C)O.CN[C@@H]1[C@@H](O)[C@@H](O[C@@H]2[C@@H](O)[C@H](O[C@H]3O[C@H]([C@@H](C)N)CC[C@H]3N)[C@@H](N)C[C@H]2N)OC[C@]1(C)O.CN[C@@H]1[C@@H](O)[C@@H](O[C@@H]2[C@@H](O)[C@H](O[C@H]3O[C@H]([C@@H](C)NC)CC[C@H]3N)[C@@H](N)C[C@H]2N)OC[C@]1(C)O [Gentamicin Sulfate]	0.75
C[N+]1(C)[C@@H]2C[C@@H](OC(=O)[C@H](CO)c3ccccc3)C[C@H]1[C@@H]1O[C@@H]12 [Methscopolamine]	0.13
CCC1=C[C@H]2CN3CCc4c([nH]c5ccccc45)[C@](C(=O)OC)(C2)[C@H]13 [Catharanthine]	-0.68
C[CH2][Hg][S]c1ccccc1C(=O)[O-].[Na+] [Thimerosal]	131
CCN(CC)CCOC(=O)C(O)(c1ccccc1)c1ccccc1 [Benactyzine hydrochloride]	0.1
CC(C)N(CCC(C(N)=O)(c1ccccc1)c1ccccn1)C(C)C (stereo not given) [Disopyramide]	0.67
CCCCCCCCCCCCCCCC[n+]1ccccc1 [Cetylpyridinium Chloride]	67.8
C[N+](C)(C)CCCCCCCCCC[N+](C)(C)C [Decamethonium Bromide]	-0.27
CC(=O)O[C@H]1C[C@@H]2CC[C@@H]3[C@H](CC[C@@]4(C)[C@H]3C[C@H]([N+]3(C)CCCCC3)[C@@H]4OC(C)=O)[C@@]2(C)C[C@@H]1[N+]1(C)CCCCC1 [Pancuronium dibromide]	-0.05
CC(C)(O)C(Cl)(Cl)Cl [Chlorobutanol]	-0.04
CC[C@H]1[C@@H]2C[C@H]3[C@@H]4N(C)c5ccccc5[C@]45C[C@@H]([C@@H]2[C@H]5O)N3[C@@H]1O [Ajmaline]	-0.46
Oc1cccc2cccnc12 [8-Hydroxyquinoline]	-0.08
Nc1nc(N)nc(NC2CC2)n1 [Cyromazine]	0.4
CN(C)[C@@H]1C(=O)C(C(N)=O)=C(O)[C@@]2(O)C(=O)C3=C(O)c4c(O)cccc4[C@@](C)(O)[C@H]3C[C@@H]12 [Tetracycline HCl]	-0.42
O=c1cccc2n1C[C@@H]1CNC[C@H]2C1 [Cytisine]	-0.15
N#Cc1nn(-c2c(Cl)cc(C(F)(F)F)cc2Cl)c(N)c1[S+]([O-])C(F)(F)F (stereo not given) [Fipronil]	0
CCN1CC2(OC(=O)c3ccccc3NC(C)=O)CCC(OC)C34C1C(CC23)C1(O)CC(OC)C2CC4C1(O)C2OC (stereo not given) [Lappaconitine]	-0.42
COc1ccc(C(CN(C)C)C2(O)CCCCC2)cc1 (stereo not given) [Venlafaxine]	-0.65
CC[N+](C)(CC)CCOC(=O)C(O)(c1ccccc1)c1ccccc1 [Methylbenactyzine Bromide]	-1.19
COC(=O)C1=CCCN(C)C1 [Arecoline HBr]	0.28
